One experiment concerns MKL-1. The experiment can be described thus: qHTS assay to identify novel small-molecules to repurpose for Merkel cell carcinoma treatment (AID 1296009). Further: nearly all actives have a fitted effect of over 60% in size. Conditions: MCC and control cell lines, CellTiter-Glo viability, 72 h; series mostly up to 46 µM. The method in brief: (§1)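 Cell viability measured by CellTiter-Glo following 72 hr compound treatment at 37 degree celsius, with NPC and MIPE libraries tested in 8- and 11-point concentration series.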
(In general: In qHTS, concentration-response curves come from the screen itself.)

In a further experiment the test system is UISO. Described as above. Conditions: MCC and control cell lines, CellTiter-Glo viability, 72 h; series mostly up to 46 µM. The gist of the method: as §1
In general terms: ATP-based viability assays read luminescence as a measure of living cells.

A further experiment has as its system CAOV3. The experiment can be described thus: Primary qHTS to identify gynecologic anti-cancer compounds using libraries of approved drugs and bioactive compounds (AID 1345084). Further: nearly all actives have a fitted effect of over 55% in size. As to conditions: Gynecologic cancer cell panel viability, ATPlite luminescence, 48 h; series mostly up to 57.5 µM. The method in brief: (§2)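 Cells, 1,000 per well, plated 16 h, then exposed 48 h at 37 C to compounds. Viability by ATPlite luminescence after 15 min at room temperature.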

The next experiment concerns Es-2. The description is as above. Conditions: Gynecologic cancer cell panel viability, ATPlite luminescence, 48 h; series mostly up to 57.5 µM. The method in brief:
as §2

A further experiment relates to HeLa. The experiment is described as above. Conditions: Gynecologic cancer cell panel viability, ATPlite luminescence, 48 h; series mostly up to 57.5 µM. The gist of the method:
as §2

The next experiment deals with Hek293T. The experiment is described as above. Conditions: Gynecologic cancer cell panel viability, ATPlite luminescence, 48 h, control line for the selectivity index; series mostly up to 57.5 µM. The method in brief:
as §2

The next experiment relates to JEG-3. Described as above. Conditions: Gynecologic cancer cell panel viability, ATPlite luminescence, 48 h; series mostly up to 57.5 µM. The method in brief: as §2
The test system of another experiment is OV90. The description is as above. Conditions: Gynecologic cancer cell panel viability, ATPlite luminescence, 48 h; series mostly up to 57.5 µM. The method in brief:
as §2

A further experiment concerns PA-1. The experiment is described as above. As to conditions: Gynecologic cancer cell panel viability, ATPlite luminescence, 48 h; series mostly up to 57.5 µM. The gist of the method:
as §2

The test system of a further experiment is SKOV3. The experiment is described as above. As to conditions: Gynecologic cancer cell panel viability, ATPlite luminescence, 48 h; series mostly up to 57.5 µM. The method in brief:
as §2

The next experiment deals with Tov-21-G. The experiment is described as above. As to conditions: Gynecologic cancer cell panel viability, ATPlite luminescence, 48 h; series mostly up to 57.5 µM. The method in brief:
as §2

Another experiment relates to Tov112D. Described as above. Conditions: Gynecologic cancer cell panel viability, ATPlite luminescence, 48 h; series mostly up to 57.5 µM. The method in brief: as §2
Another experiment concerns WaGa. The experiment can be described thus: qHTS assay to identify novel small-molecules to repurpose for Merkel cell carcinoma treatment (AID 1296009). Further: nearly all actives have a fitted effect of over 60% in size. Conditions: MCC and control cell lines, CellTiter-Glo viability, 72 h; series mostly up to 46 µM. The method in brief: as §1
The nature of experiment [1]: qHTS assay to identify inhibitors of the type 1 interferon - major histocompatibility complex class I in skeletal muscle: Counter screen cell viability and HiBit confirmation (AID 1347412). On all read-outs here: nearly all actives have a fitted effect of over 60% in size. Conditions: iHSKM muscle cells + IFN-b, HiBiT or CellTiter-Glo, 24 h; for activity change, negative = inhibition: at 45.9 µM (top of the series). The method in brief:
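Luminescence read-out: Nano-Glo HiBiT lytic signal from C-terminally HiBiT-tagged HLA-B in CRISPR-edited human myoblasts, plus CellTiter Glo ATP as viability counter screen. IFN-beta 4.0 ng/ml; 24 hrs treatment at 37 C, 5% CO2.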

The test system of a further experiment is MKL-2. The experiment can be described thus: qHTS assay to identify novel small-molecules to repurpose for Merkel cell carcinoma treatment (AID 1296009). Further: nearly all actives have a fitted effect of over 60% in size. Conditions: MCC and control cell lines, CellTiter-Glo viability, 72 h; series mostly up to 46 µM. The method in brief: as §1
In another experiment the test system is NIH3T3. The description is as above. As to conditions: MCC and control cell lines, CellTiter-Glo viability, 72 h; at 44.8 µM (top of the series) unless noted. The method in brief:
as §1

A further experiment has as its system C33A. The experiment in a line: Primary qHTS to identify gynecologic anti-cancer compounds using libraries of approved drugs and bioactive compounds (AID 1345084). Further: nearly all actives have a fitted effect of over 55% in size. As to conditions: Gynecologic cancer cell panel viability, ATPlite luminescence, 48 h; series mostly up to 57.5 µM. The gist of the method:
as §2

The test system of a further experiment is CASKI. Described as above. As to conditions: Gynecologic cancer cell panel viability, ATPlite luminescence, 48 h; series mostly up to 57.5 µM. The method in brief: as §2

Records with an inconclusive call do not appear. A number with no mark means an inactive call. The source made the active and inactive calls. The call rests on the fitted dose curve; in most records, active means well fitted curve in the direction sought with a large enough effect; inconclusive means small, poorly fitted or top-dose-only effect, or another doubt; inactive means no such curve, though single readings can be large; an effect the other way counts as inactive or inconclusive.
On the % scale 0 is the no-effect control and ±100 the full control effect; potency means the concentration at half of the fitted maximal effect.

With `COc1cc2c(Oc3ccc(NC(=O)C4(C(=O)Nc5ccc(F)cc5)CC4)cc3F)ccnc2cc1OCCCN1CCOCC1`, the Potency with MKL-1 is 4690 nM (active); in the experiment on UISO, 6620 nM (active); in the experiment with CAOV3 it was 10000 nM (active); with Es-2 it was 25100 nM (active); with HeLa, 6310 nM (active); in the experiment on Hek293T, 7940 nM (active). For the same compound, the Potency was 12600 nM (active) in the experiment on OV90; 28200 nM (active) in the experiment with PA-1; 22400 nM (active) in the experiment with SKOV3; 15800 nM (active) in the experiment on Tov-21-G; 12600 nM (active) in the experiment on Tov112D. For the same compound, in the experiment with JEG-3, the Potency result was “inactive”.
Consider `c1cc(-c2cnn3cc(-c4ccc(OCCN5CCCCC5)cc4)cnc23)ccn1`, for which the Potency in the experiment on MKL-1 was 11800 nM (active); in the experiment on UISO, 5900 nM (active); with WaGa, 13200 nM (active); in [1] (HiBiT), 14000 nM (active).
For `COc1cc2ncnc(Nc3ccc(F)c(Cl)c3)c2cc1NC(=O)C=CCN1CCCCC1`, the Potency in the experiment with MKL-2 was 3720 nM (active).
Consider `C=CC(=O)Nc1cc2c(Nc3ccc(F)c(Cl)c3)ncnc2cc1C#CC(C)(C)N1CCN(C)CC1`, for which the Potency is 6620 nM (active) in the experiment with MKL-1, 7430 nM (active) with UISO, 5260 nM (active) in the experiment with WaGa and 22200 nM (active) in experiment [1] (Viability).
For the compound `O=C(C=Cc1cccnc1)NCCCCC1CCN(C(=O)c2ccccc2)CC1`, the Potency in the experiment with MKL-2 was 20.9 nM (active); with UISO, 20.9 nM (active); with WaGa, 16.6 nM (active).
As for `CC=C1NC(=O)[C@H]2CSSCCC=C[C@H](CC(=O)N[C@H](C(C)C)C(=O)N2)OC(=O)[C@H](C(C)C)NC1=O`, the figures for the Potency in the experiment on MKL-2, with UISO and with WaGa were 16.6 nM (active), 16.6 nM (active) and 26.4 nM (active), respectively.
Take `Clc1ccc2ncc(-c3cccc(NC4CNC4)n3)n2c1`: the Potency entry with MKL-2, in the experiment on C33A, in the experiment with CAOV3, in the experiment with CASKI, with Es-2 and with HeLa was “inactive” throughout. The Potency result in the experiment on Hek293T, with JEG-3, with OV90, in the experiment on PA-1, in the experiment on SKOV3 and with Tov-21-G was “inactive” throughout. For the same compound, the Potency result with Tov112D was “inactive”. For the same compound, the call in the experiment with NIH3T3 was inactive.
For the compound `NC(=O)c1cccc2cn(-c3ccc([C@@H]4CCCNC4)cc3)nc12`, the Potency with MKL-1 was 18700 nM (active); with WaGa, 10500 nM (active). Also, the Potency entry in the experiment on C33A, in the experiment with CAOV3, in the experiment on CASKI, with HeLa, in the experiment with Hek293T and with JEG-3 was “inactive” each time. The Potency result in the experiment on OV90, in the experiment on SKOV3 and with Tov-21-G was “inactive” in each case.
Consider `CN(c1ncccc1CNc1nc(Nc2ccc3c(c2)CC(=O)N3)ncc1C(F)(F)F)S(C)(=O)=O`, for which the Potency was 9350 nM (active) with MKL-1, 11800 nM (active) with UISO, 8330 nM (active) in the experiment on WaGa and 4970 nM (active) in experiment [1] (HiBiT). Also, the activity change, negative = inhibition in experiment [1] (Viability) is 13.6%.
As for `O=C(O)c1ccc2cc(-c3ccc(O)c(C45CC6CC(CC(C6)C4)C5)c3)ccc2c1`, the figures for the Potency with MKL-1, in the experiment on UISO and in the experiment on WaGa were 2350 nM (active), 1180 nM (active) and 2350 nM (active), respectively.
As to `CC(NCc1ccc2c(c1)nc(NC(=O)c1ccc(-c3cn[nH]c3)s1)n2CC(C)(C)O)C(C)(C)C` (stereo unspecified), the Potency in the experiment on MKL-1 was 332 nM (active); with UISO it was 1320 nM (active); in the experiment on WaGa, 526 nM (active).
On to `COCCn1c2c([n+](Cc3cnccn3)c1C)C(=O)c1ccccc1C2=O`, for which the Potency was 2.3 nM (active) with MKL-1; 18.7 nM (active) in the experiment on UISO; 13.2 nM (active) with WaGa; 1980 nM (active) in experiment [1] (HiBiT); 2490 nM (active) in experiment [1] (Viability).
With `OCCCNc1cc(-c2ccnc(Nc3cccc(Cl)c3)n2)ccn1`, the Potency in the experiment with MKL-2 is 296 nM (active); in the experiment with UISO, 148 nM (active); in the experiment on C33A it was 562 nM (active); in the experiment on CASKI, 398 nM (active); in the experiment with Es-2, 224 nM (active); in the experiment on HeLa, 158 nM (active). The Potency in the experiment with Hek293T is 199 nM (active); in the experiment on PA-1, 100 nM (active); in the experiment with Tov-21-G, 158 nM (active); with Tov112D, 316 nM (active); in [1] (HiBiT), 125 nM (active). For the same compound, the Potency entry with CAOV3 is “inactive”. In addition, the activity change, negative = inhibition in experiment [1] (Viability) is 15.1%.

The record behind these values is PubChem BioAssay (NCATS).
